G9a block – qHTS Assay for Inhibitors of Histone Lysine Methyltransferase G9a; actives 8.8% (n = 350,000); AID 504332, 2011; G9a H3K9 monomethylation, AlphaScreen, 2 h; Potency, µM (titrated, usually from 102 µM), inactives show at the highest dose activity, negative = inhibition, hits mostly inhibitors; also: potency is read from the fitted curve at half-maximal effect; % is scaled to controls: 0 for no effect and ±100 for the full control effect; nearly all actives have a fitted effect of over 75% in size
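Quantitative HTS format: methyltransferase activity on a biotin-tagged H3K9 peptide is measured by AlphaScreen, using a rabbit anti-monomethyl-H3K9 antibody with streptavidin donor and anti-IgG acceptor beads. Final levels are 20 nM enzyme, 500 nM peptide, 20 uM SAM; 2 h RT.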
BAZ2B inh – qHTS Assay for Inhibitors of BAZ2B; Bromodomain adjacent to zinc finger domain protein 2B (Homo sapiens), Q9UIF8; AlphaScreen BAZ2B-H3K14Ac peptide displacement; Potency, µM (doses to about 114 µM), for inactives: top-dose activity change, negative = inhibition, hits mostly inhibitors; actives 4.4% (n = 360,000); also: potency is read from the fitted curve at half-maximal effect; % is scaled to controls: 0 for no effect and ±100 for the full control effect; nearly all actives have a fitted effect of over 60% in size
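Compounds, titrated to a top concentration of 110 uM, were incubated 30 min at room temperature with preformed BAZ2B/acetyl-K14 H3 peptide complex (50 nM each). Proximity signal was measured by AlphaScreen after 20 min with beads.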
HP1b binding inh – HTS for Inhibitors of HP1-beta Chromodomain Interactions with Methylated Histone Tails; Chromobox protein homolog 1 (Homo sapiens), P83916; AlphaScreen HP1-beta / biotin-H3K9me3 peptide binding; Potency, µM (titrated, usually from 114 µM), inactives show top-dose activity change, negative = inhibition, actives largely listed as inhibitors; actives 0.56% (n = 390,000); AID 540317, 2011; also: potency is read from the fitted curve at half-maximal effect; nearly all actives have a fitted effect of over 70% in size
Target sequence (P83916 whole entry, looked up): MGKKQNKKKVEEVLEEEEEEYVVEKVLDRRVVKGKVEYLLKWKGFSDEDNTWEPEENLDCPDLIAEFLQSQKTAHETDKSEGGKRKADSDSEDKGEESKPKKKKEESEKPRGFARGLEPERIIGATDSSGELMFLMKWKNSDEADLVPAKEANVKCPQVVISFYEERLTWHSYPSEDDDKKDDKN
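AlphaScreen: HP1-beta (50 nM) preformed 30 min with biotin-H3(1-18)K9me3 peptide (50 nM) in PBS pH 7.4, 0.01% Tween-20. Compound added for 30 min at RT, then streptavidin donor/nickel chelate acceptor beads (10 ug/mL) for 30 min.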
PI5P4Ka inh – qHTS for Inhibitors of phosphatidylinositol 5-phosphate 4-kinase (PI5P4K); Phosphatidylinositol 5-phosphate 4-kinase type-2 alpha (Homo sapiens), P48426; actives 1.2% (n = 330,000); max response, %; AID 652105, 2013; PI5P4Kalpha enzyme, ADP-Glo luminescence, 60 min; stronger effect = lower value; active = max response of -50% or lower; inconclusive = between -30% and -50%; inactive = -30% or higher; also: value at the top dose of about 77 µM; % is scaled to controls: 0 for no effect and ±100 for the full control effect
Target sequence (P48426 whole entry, looked up): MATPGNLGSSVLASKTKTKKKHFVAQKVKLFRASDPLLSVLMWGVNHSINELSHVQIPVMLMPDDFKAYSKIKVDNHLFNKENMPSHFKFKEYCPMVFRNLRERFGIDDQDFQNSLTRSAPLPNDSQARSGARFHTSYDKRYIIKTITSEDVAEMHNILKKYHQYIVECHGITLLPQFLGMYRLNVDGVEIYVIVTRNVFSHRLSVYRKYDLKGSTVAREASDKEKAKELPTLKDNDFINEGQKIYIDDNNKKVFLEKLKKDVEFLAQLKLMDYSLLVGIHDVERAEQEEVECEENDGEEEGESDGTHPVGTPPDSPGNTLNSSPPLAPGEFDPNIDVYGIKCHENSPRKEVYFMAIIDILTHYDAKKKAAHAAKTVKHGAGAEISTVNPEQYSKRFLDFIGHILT
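qHTS, 1536-well: enzyme/substrate mix, compound by pin tool, 5 microM ATP final; RT 60 min; ADP-Glo reagents 1 (45 min) then 2 (30 min); luminescence.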
PLK1 PBD inh – qHTS for Inhibitors of PLK1-PDB (polo-like kinase 1 - polo-box domain): Primary Screen; Serine/threonine-protein kinase PLK1 (Homo sapiens), P53350; Plk1 PBD binding of FITC phosphopeptide, fluorescence polarization; Potency, µM, for the others: max response, negative = inhibition, most hits filed as inhibitors; actives 2.8% (n = 360,000); AID 720504, 2013; also: potency is read from the fitted curve at half-maximal effect; series mostly up to about 57 µM; % is scaled to controls: 0 for no effect and ±100 for the full control effect; nearly all actives have a fitted effect of over 65% in size
JMJD2A Tudor – qHTS Assay for Inhibitors of JMJD2A-Tudor Domain; actives 4.4% (n = 390,000); AID 504339, 2011; Lysine-specific demethylase 4A (Homo sapiens), O75164; AlphaScreen JMJD2A-Tudor / H3K4me3 peptide binding; Potency, µM (highest dose often 114 µM), without a hit: at the highest dose activity change, negative = inhibition, usual class: inhibitors; also: potency is read from the fitted curve at half-maximal effect; % is scaled to controls: 0 for no effect and ±100 for the full control effect; nearly all actives have a fitted effect of over 50% in size
* hit, by the source's call; [ ] = dose if it differs, or a comment. Rows were chosen to be rich in hits. Some 12% of all compounds tested hit in one or more screens of this group. Unless noted, calls follow the shape of the dose curve; as a rule, active = well fitted curve in the direction sought with a large enough effect; inconclusive = small, poorly fitted or top-dose-only effect, or another doubt; inactive = no such curve, though single readings can be large; an effect the other way counts as inactive or inconclusive.

Results for COc1ccccc1N1CCN(C(=O)Cc2c(C(=O)O)c(C)cn2C)CC1 ?
G9a block: -1%[59 µM]; BAZ2B inh: -6%; HP1b binding inh: 13%; JMJD2A Tudor: -28%

Results for COc1cccc(/C=N/NC(=S)Nc2cccc(C(=O)O)c2)c1O ?
G9a block: 40µM*; HP1b binding inh: 41%; PI5P4Ka inh: -60*; PLK1 PBD inh: -19%; JMJD2A Tudor: 16µM*

What do the screens show for `CC(=O)Nc1ccc(O)cc1`?
G9a block: 0%[12.7 µM]; BAZ2B inh: 12%; PI5P4Ka inh: 0; PLK1 PBD inh: -2%; JMJD2A Tudor: -7%

What do the screens show for `Cc1noc(C)c1C(=O)Nc1ccc(S(=O)(=O)N2CCC(C)CC2)cc1`?
G9a block: 22µM*; BAZ2B inh: -6%; HP1b binding inh: 33%; PI5P4Ka inh: 0; PLK1 PBD inh: -1%; JMJD2A Tudor: -11%

What do the screens show for `Cc1cccn2c(=O)c(C=C(C#N)C#N)c(N3CCN(c4ccccc4)CC3)nc12`?
G9a block: inconclusive; BAZ2B inh: inconclusive; HP1b binding inh: -7%; PI5P4Ka inh: -19; PLK1 PBD inh: -2%; JMJD2A Tudor: inconclusive

What do the screens show for `Cc1cccc(N/N=C/c2ccc(O)c(O)c2O)c1`?
G9a block: 1.1µM*; BAZ2B inh: 50µM*; HP1b binding inh: inconclusive; PI5P4Ka inh: -23; PLK1 PBD inh: 12µM*; JMJD2A Tudor: 45µM*

What do the screens show for `N#Cc1cc2c(nc1SCc1ccccc1)CCC2`?
G9a block: inconclusive; BAZ2B inh: 1%; HP1b binding inh: 19%; PLK1 PBD inh: -15%; JMJD2A Tudor: -7%

What do the screens show for `Cc1ccc(C(=O)NC(=S)Nc2ccc3[nH]c(=O)[nH]c3c2)cc1`?
G9a block: 50µM*; BAZ2B inh: 7%; HP1b binding inh: 12%; PI5P4Ka inh: 0; PLK1 PBD inh: -6%; JMJD2A Tudor: inconclusive

How did CC(Oc1ccccc1F)C(=O)Nc1ccc(-c2nc3ccccc3s2)cc1 (stereo not drawn) do in these assays?
G9a block: -23%[59 µM]; BAZ2B inh: -1%; HP1b binding inh: 45%; JMJD2A Tudor: -4%

How did O=C(CN1C(=O)NC2(CCc3ccccc32)C1=O)NCc1ccc(Cl)cc1 (stereo not drawn) do in these assays?
HP1b binding inh: 26%; PI5P4Ka inh: 0; PLK1 PBD inh: 1%; JMJD2A Tudor: -13%

What do the screens show for `Cc1cccc(C)c1NC(=O)C1CCCN1S(=O)(=O)c1ccc(-c2ccc(=O)[nH]n2)s1` (stereo not drawn)?
G9a block: 10%; BAZ2B inh: -4%; HP1b binding inh: -13%; PI5P4Ka inh: inconclusive; PLK1 PBD inh: 12µM*; JMJD2A Tudor: inconclusive

Results for CC(=O)NCCCC(=O)NNC1CC(=O)N(c2cccc(Cl)c2)C1=O (stereo not drawn) ?
G9a block: 5.6µM*; BAZ2B inh: -5%; HP1b binding inh: -24%; PI5P4Ka inh: -6; PLK1 PBD inh: -26%; JMJD2A Tudor: -16%

What do the screens show for `C[C@H](CO)N1C[C@H](C)[C@@H](CN(C)S(=O)(=O)c2cccs2)Oc2ccc(NS(=O)(=O)c3ccccc3)cc2CC1=O`?
HP1b binding inh: 18%; PI5P4Ka inh: 0; PLK1 PBD inh: -14%; JMJD2A Tudor: -33%

How did O=C(COC(=O)CCc1c[nH]c(=O)[nH]1)Nc1cccc(Cl)c1 do in these assays?
G9a block: 40µM*; BAZ2B inh: 0%; HP1b binding inh: 37%; PLK1 PBD inh: -27%; JMJD2A Tudor: -11%

What do the screens show for `c1ccc(-c2ccccc2OCCCN2CCCCCC2)cc1`?
G9a block: 3.5µM*; BAZ2B inh: 56µM*; HP1b binding inh: inconclusive; PI5P4Ka inh: 1; PLK1 PBD inh: -3%; JMJD2A Tudor: 20µM*

Results for O=C(Nc1ccc(Cl)c(C(F)(F)F)c1)C(Cc1ccccc1)NS(=O)(=O)c1ccc(Br)s1 (stereo not drawn) ?
G9a block: -25%[59 µM]; BAZ2B inh: -2%; HP1b binding inh: 22%; JMJD2A Tudor: -9%

How did COc1ccc(NC(=O)C2CCN(C(=O)c3ccc(OC)cc3)CC2)cc1 do in these assays?
G9a block: inconclusive; BAZ2B inh: 25%; HP1b binding inh: inconclusive; PI5P4Ka inh: inconclusive; PLK1 PBD inh: 6µM*; JMJD2A Tudor: -24%[11.4 µM]

What do the screens show for `COc1cccc(-n2c(=O)c3sc4ccccc4c3n(CC(=O)Nc3ccc(F)cc3F)c2=O)c1`?
G9a block: -27%[59 µM]; BAZ2B inh: -17%; HP1b binding inh: 29%; JMJD2A Tudor: -12%

What do the screens show for `CC1=CC(c2ccccc2)n2nc(NS(=O)(=O)c3ccc(C)cc3)nc2N1` (stereo not drawn)?
G9a block: 18µM*; BAZ2B inh: inconclusive; HP1b binding inh: 27%; PLK1 PBD inh: -8%; JMJD2A Tudor: -12%

How did COc1cc(C(=O)N2CCN(C(=O)c3cc(-c4ccc(Br)cc4)n[nH]3)CC2)cc(OC)c1OC do in these assays?
G9a block: 23%; BAZ2B inh: inconclusive; HP1b binding inh: 9%[57 µM]; PI5P4Ka inh: 0; PLK1 PBD inh: -1%; JMJD2A Tudor: -16%

Results for COc1cc2sc(-c3ccccc3OC)c(-c3ccc(OCCN4CCOCC4)cc3)c2cc1OC ?
HP1b binding inh: inconclusive; PI5P4Ka inh: 42; PLK1 PBD inh: -13%; JMJD2A Tudor: 32µM*

Results for NC(=O)NC(CC(=O)NCCc1ccc(S(N)(=O)=O)cc1)c1ccc(Cl)cc1 (stereo not drawn) ?
BAZ2B inh: 2%; HP1b binding inh: -1%; PI5P4Ka inh: -17; PLK1 PBD inh: 15µM*; JMJD2A Tudor: -15%[11.4 µM]

Results for COc1cccc(/C=N/NC(=O)CNC(=O)c2ccncc2)c1O ?
G9a block: 34%; BAZ2B inh: -21%; HP1b binding inh: 52%; PI5P4Ka inh: 1; PLK1 PBD inh: -3%; JMJD2A Tudor: -4%

How did CCN(CC)c1nn2c(=O)c(C(=O)NCCc3cccc(C)c3)cnc2s1 do in these assays?
G9a block: 22%[59 µM]; BAZ2B inh: -11%; HP1b binding inh: 4%; JMJD2A Tudor: -15%

What do the screens show for `Cc1cccc2c(=O)cc(CSc3ccccc3NC(=O)c3cccc(Cl)c3)[nH]c12`?
G9a block: -4%[59 µM]; BAZ2B inh: 0%; HP1b binding inh: 23%[57 µM]; JMJD2A Tudor: -10%

How did C1CCN2C[C@H]3C[C@H](CN4CCCCC34)C2C1 (stereo partly drawn) do in these assays?
G9a block: -48%[2.33 µM]
